Measurements as given in the OligoGym collection.
Note: reference of the scale not given here.

The sequences below were run against CREB5 (assay: pooled miR-30 sensor sort-seq; sequence = guide strand). Details: shRNA.
In the case of TTAACAGGCAACAACCACCAGA, the sensor-assay potency score (higher = more potent) is reported as -0.508. TATGTGTTAACAACAACTGTTT was tested, and the sensor-assay potency score (higher = more potent) was -0.672. TTAGATATCCTTGTGATTCTTT gave a sensor-assay potency score (higher = more potent) of 0.29. For TTGAACTGAGCTATTTTTCTGG, the sensor-assay potency score (higher = more potent) was 0.269.

These sequences were tested against CREG1 in the same assay as above. Details: shRNA.
TCACCTTGGTCACAGTTCCTGA showed a sensor-assay potency score (higher = more potent) of -0.428. TTTGCAATATCCATTTCTGTTT showed a sensor-assay potency score (higher = more potent) of -1.42. TTTGTGGATCAAATCCATGTTT gave a sensor-assay potency score (higher = more potent) of -0.755. For TTCACCTTGGTCACAGTTCCTG, the sensor-assay potency score (higher = more potent) was -0.406. TTGTGGATCAAATCCATGTTTC showed a sensor-assay potency score (higher = more potent) of -1.13. Work on TCCAATAACAGGTCAACTCTAT yielded a sensor-assay potency score (higher = more potent) of -0.715. TGGTCCACCAAAGTAGTCCAGG gave a sensor-assay potency score (higher = more potent) of -1.37. ATATTGGTTATATTCAACTTAG was tested, and the sensor-assay potency score (higher = more potent) was -1.21. TAGAAATAGGGCACGCCGCTGC was tested, and the sensor-assay potency score (higher = more potent) was -0.314. TTCTTGCAGAAGTTGGTCTGTG was tested, and the sensor-assay potency score (higher = more potent) was -0.659. Sequence TTTCTTGCAGAAGTTGGTCTGT has a sensor-assay potency score (higher = more potent) of 0.391.

What follows are sequences tested against CRIPAK in the same assay as above. Details: shRNA.
TACAGAACCACCATGCCAGGGC gave a sensor-assay potency score (higher = more potent) of 0.653. AACAGCGTCTGACTCGGCCGGC gave a sensor-assay potency score (higher = more potent) of -0.602. Work on TAGAATGTACGGTAACAGCGTC yielded a sensor-assay potency score (higher = more potent) of -0.204. Work on TACGGTAACAGCGTCTGACTCG yielded a sensor-assay potency score (higher = more potent) of -0.0922. TATAAAAGGGATCCTTGACATA gave a sensor-assay potency score (higher = more potent) of -1.08. For ACCTACAGAACCACCATGCCAG, the sensor-assay potency score (higher = more potent) was -1.69. For TCGACATGTGTGAGCAGGCGGG, the sensor-assay potency score (higher = more potent) was -1.62. Work on TTAAAAAGCCACCATGAGTAGA yielded a sensor-assay potency score (higher = more potent) of -1.01. Work on ACCATGAGTAGAATGTACGGTA yielded a sensor-assay potency score (higher = more potent) of -1.4. TCCACATGGGCACATGAGCAGG was tested, and the sensor-assay potency score (higher = more potent) was -2.25. ATGTACGGTAACAGCGTCTGAC gave a sensor-assay potency score (higher = more potent) of -0.866. TAACAGCGTCTGACTCGGCCGG showed a sensor-assay potency score (higher = more potent) of -0.738.

These sequences were tested against CROT in the same assay as above. Details: shRNA.
TTGTAACATCTTTTGCTGCCGC gave a sensor-assay potency score (higher = more potent) of -0.495. TATATCTCGTACCTTCTCTGAA gave a sensor-assay potency score (higher = more potent) of -0.557. TTCATAGCAACAACCAGGGTGT was tested, and the sensor-assay potency score (higher = more potent) was 0.163. In the case of TTTTCTTATATTCTTCTTGATT, the sensor-assay potency score (higher = more potent) is reported as -1.35. TTCTAATTGAGTCCCTTCCTTT was tested, and the sensor-assay potency score (higher = more potent) was -0.88. TATACCAGTAAACTACTCTGAA gave a sensor-assay potency score (higher = more potent) of 0.286. Sequence TAGAGGAGTATTTCCAACTTTA has a sensor-assay potency score (higher = more potent) of -0.214. Work on TTTCATAGCAACAACCAGGGTG yielded a sensor-assay potency score (higher = more potent) of 0.143. TGATGGTATACGAACATCCAGA was tested, and the sensor-assay potency score (higher = more potent) was -1.05. Sequence TAGCATTCGGAATTGATTCATA has a sensor-assay potency score (higher = more potent) of -0.712. Sequence TTGTCTGAGAAGCTCTGGCGGG has a sensor-assay potency score (higher = more potent) of -0.935. For TTCAAGTGAAGGAACAGGCAGT, the sensor-assay potency score (higher = more potent) was 0.589.
